# Compound activity deposited in PubChem by The Scripps Research Institute Molecular Screening Center.
# PG9 Ab binder = binds the HIV-1 gp120 antibody PG9; TR-FRET gp120-PG9 antibody binding; actives 0.43% (n = 360,000); inhibition, % at 6.7 µM; in the data active = inhibition above about 8.5%
# rCAG binder = r(CAG) repeat RNA binding | inhibition, % at 3 µM | TO-PRO-1 dye displacement fluorescence | actives 1.3% (n = 370,000);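 active = inhibition above the plate cutoff, the mean of all test compounds on that plate plus 3 SD, cut at about 35% in these data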;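 also: 0% = DMSO alone and 100% = 100 µM mitoxantrone as full dye displacement; higher means more dye released from RNA so lower well fluorescence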
# MsrA act = bovine methionine sulfoxide reductase A activation; purified bovine MsrA, absorbance read-out; activation, % at 10.6 µM; actives 0.3% (n = 360,000); AID 602163; in the data active = activation above about 7.5%;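 also: 0% = vehicle and 100% = reference activator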
# MsrA inhibitor = bovine MsrA inhibition; actives 0.75% (n = 360,000); inhibition, % at 15.5 µM; purified bovine MsrA, absorbance read-out; in the data active = inhibition above about 4.5%;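 also: 0% = vehicle wells with enzyme and 100% = reference inhibitor wells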
# sPLA2-III inh = Inhibits HGIII-sPLA2 liposome hydrolysis, primary screen; inhibition, % at 12.2 µM; QFRET BODIPY PC-A2 liposome hydrolysis, fluorescence; actives 0.56% (n = 370,000); Q9NZ20;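 active = inhibition above mean plus 3 SD of compounds lying within the high and low control bounds, cut at about 19% in these data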;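 also: 0% = median of test compound wells and 100% = no enzyme DMSO wells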
# Target sequence (Q9NZ20 whole entry, looked up): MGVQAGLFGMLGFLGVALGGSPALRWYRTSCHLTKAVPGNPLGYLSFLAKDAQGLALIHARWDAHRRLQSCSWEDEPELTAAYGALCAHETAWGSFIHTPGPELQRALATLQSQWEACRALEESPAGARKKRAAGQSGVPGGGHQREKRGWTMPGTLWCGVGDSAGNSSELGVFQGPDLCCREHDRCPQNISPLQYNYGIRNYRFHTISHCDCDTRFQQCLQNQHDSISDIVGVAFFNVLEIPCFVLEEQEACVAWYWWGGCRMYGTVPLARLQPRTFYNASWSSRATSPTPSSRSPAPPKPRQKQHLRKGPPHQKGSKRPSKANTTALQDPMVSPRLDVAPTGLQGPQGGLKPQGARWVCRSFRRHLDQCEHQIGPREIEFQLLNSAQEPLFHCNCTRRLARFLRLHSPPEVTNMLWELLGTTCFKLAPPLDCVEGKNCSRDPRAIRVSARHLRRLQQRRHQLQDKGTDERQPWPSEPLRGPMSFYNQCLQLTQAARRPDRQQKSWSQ
# MsrA activ conf = confirmation of bovine methionine sulfoxide reductase A activators; shares compounds with MsrA act; purified bovine MsrA, absorbance read-out; actives 12% (n = 1,000); activation, % at 10.6 µM; in the data active = activation above about 4%;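 also: enzyme coupled to thioredoxin and thioredoxin reductase with NADPH; 0% = vehicle wells and 100% = reference activator wells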
# Active calls of the source: *; i = inactive; · = no result given. Hits are enriched below; roughly 3.2% of the tested compounds scored in any of these assays.
SMILES,PG9 Ab binder,rCAG binder,MsrA act,MsrA inhibitor,sPLA2-III inh,MsrA activ conf
Cc1ccccc1CN1CCCCC(NC(=O)Nc2ccccc2)C1=O (centres undefined),·,3,·,·,2,·
C=CCN1C(=O)[C@H](CC(=O)NCC23CC4CC(CC(C4)C2)C3)[C@@]2(C(=O)OCC)CCCC=C12,·,0,·,·,8,·
COc1ccc(/C=C/C(=O)NCCc2ccc(S(N)(=O)=O)cc2)cc1,-1,3,13*,0,-4,-5
Cc1cc2cc3c(cc2n2c(SCC(=O)Nc4nc(-c5ccccc5)cs4)nnc12)OCO3,·,·,·,·,13,·
COc1cccc(NC(=O)CN(C)CC(=O)NCc2ccc3c(c2)OCO3)c1,-2,1,11*,0,2,-1
CC1(C(=O)NCc2ccc(Cl)cc2)CCN1C(=O)Cc1cccc2ccccc12 (centres undefined),0,0,-3,0,-6,·
COC(=O)Cc1[nH]n(-c2nc3ccccc3s2)c(=O)c1C(C)=Nc1ccc(Cl)cc1,0,7,8.2*,2,4,-1
CC(=O)Oc1c(S(=O)(=O)c2ccccc2)c(C)nn1C(C)(C)C,1,-3,10*,0,2,-2
CC(CN(C)Cc1ccccc1)OC(=O)c1cccs1 (centres undefined),-1,-7,8.4*,0,-3,-2
CC(=O)Nc1ccc(SC[C@H](Cc2ccccc2)N2CC[C@@H](O)CCC2=O)cc1,0,1,9.3*,0,-1,-1
CC1CCC2(CC1)CCC2NCc1ccc(Cl)c(Cl)c1 (centres undefined),·,·,·,·,16,·
CCOC(=O)c1[nH]c2ccc(OC)cc2c1NS(=O)(=O)c1ccc(OC)cc1OC,0,7,9.7*,0,-7,-2
Nc1ncnc(Nc2cccc(F)c2)n1,0,0,-2,-1,-4,·
CCCCOCCCNC(=O)C[C@H]1C[C@@]2(C(=O)OC)C(=C[C@H](C(C)C)O[C@@H]2C2CC2)N(Cc2cccc3ccccc23)C1=O,·,4,·,·,-8,·
Cc1cc(C)n(CCc2nc(-c3ccc(C(C)(C)C)cc3)cs2)n1,-2,2,9.3*,0,-3,-4
CC(=O)Nc1ccc(S(=O)(=O)NC2=C(N3CCN(C)CC3)C(=O)c3ccccc3C2=O)cc1,-15,0,26*,2,9,1
CCCCCC(=O)N1C[C@@H](O)[C@H](n2cc(-c3ccc(F)cc3)nn2)C[C@@H]1c1ccccc1,-1,2,-1,0,-11,·
O=C(Cc1ccccc1)N/N=C/c1ccc([N+](=O)[O-])s1,-3,3,7.9*,2,-6,1
COc1ccc(C(=O)NC(=O)COC(=O)C2CC2C)cc1 (centres undefined),0,1,8.0*,0,9,-3
Clc1nc(-c2ccccn2)nc2scc(-c3ccccc3)c12,-1,-2,-2,3,21*,·
COC(=O)c1ccccc1S(=O)(=O)N1CCC(c2nc3ccccc3o2)CC1,-3,-4,12*,0,-18,-2
C#CCNC(=O)C[C@H]1C[C@@]2(C(=O)OC)C(=C[C@H](C(C)C)O[C@@H]2C2CC2)N(CCC2=CCCCC2)C1=O,·,4,·,·,-6,·
O=C1/C(=C/c2ccccn2)SC(=S)N1c1ccc(O)cc1,-1,3,-5,2,-5,·
COc1ccc2c(c1)C1(Nc3ccccc3-c3nc4ccccc4n31)C(=O)N2 (centres undefined),-2,7,8.7*,0,-7,0
C[n+]1c(-c2ccccc2)cc2c(=Cc3ccccc3)c3ccccc3n21,-2,10,19*,12*,19,9.6*
SMILES,PG9 Ab binder,rCAG binder,MsrA act,MsrA inhibitor,sPLA2-III inh,MsrA activ conf
CC(=O)/C(=N\Nc1cccc(Cl)c1)Sc1cccc2cccnc12,-1,0,-4,-1,7,·
CC(NC(=O)c1cc2ccc(C(F)(F)F)cc2nc1N)c1cccc2ccccc12 (centres undefined),·,10,·,·,7,·
COc1cccc2sc(NN)nc12,-1,25,-4,1,12,·
NC(=O)CSc1nnc(-c2ccccn2)n1Cc1ccco1,-1,-2,9.0*,1,6,-2
O=C(CSc1nnc(Cc2ccccc2)o1)NCCN1C(=O)CSC1=O,1,3,19*,-1,-3,-1
COC(=O)c1cc(C)nc2c1c(C)nn2-c1ccccc1,0,1,13*,0,10,1
COc1ccc2ccccc2c1C=NNC(=O)CN1CCN(Cc2ccccc2)CC1,·,0,·,·,-2,·
COc1ccc(S(=O)(=O)N(C)C[C@@H]2Oc3c(NC(=O)Nc4ccccc4)cccc3C(=O)N([C@@H](C)CO)C[C@H]2C)cc1,·,·,·,·,-32,·
CCc1ccc(C(O)(C(C)C)C(CN2CCOCC2)c2ccccc2)cc1 (centres undefined),1,-5,8.1*,1,6,1
COc1ccc(CN2C(=O)c3ccnn3CC2(C)c2nnnn2-c2c(C)cccc2C)cc1 (centres undefined),·,3,·,·,-3,·
S=c1[nH]nc(-c2ccncc2)n1Cc1ccccc1,-1,-1,8.5*,1,11,1
CC(=O)OCCn1c2nc(=O)[nH]c(=O)c-2nc2cc(C)c(C)cc21,0,i,13*,1,-407,16*
CCCC/C=C1/[C@@H](CC)N(Cc2ccc(OC)cc2OC)C2=N[C@@H](c3ccccc3)CC(=O)N21,·,·,·,·,1,·
O=c1ccc(-c2ccc([N+](=O)[O-])cc2)nn1-c1ccccc1,-2,0,-3,0,-5,·
Cc1oc2c(cc(NS(=O)(=O)c3ccc(Cl)cc3)c3ccccc32)c1C(=O)O,-1,26,-4,1,-15,·
COc1cccc(OC)c1OCCOc1ccc(C(=O)c2ccccc2)cc1,0,-4,18*,0,-8,1
O=C(CCc1ccccc1)N[C@H]1[C@@H](OC(=O)C2CC2)CCC[C@@]12C(=O)N(Cc1ccccc1)c1ccccc12,·,3,·,·,0,·
O=[N+]([O-])c1ccc(-[n+]2ccc3ccccc3c2)c([N+](=O)[O-])c1,1,5,11*,2,15,3
Cc1cc(C(F)(F)F)n2nc(-c3cnn(C)c3C(F)(F)F)cc2n1,-3,-2,7.7*,1,0,·
O=C(NCSc1ccnc(SCNC(=O)c2ccccc2)n1)c1ccccc1,-1,0,11*,1,9,3
CCOC(=O)[C@]12CCCCC/C=C\1N(Cc1ccc(OC)cc1)C(=O)[C@H]2CC(=O)NCc1ccc(OC)c(OC)c1,·,4,·,·,-7,·
O=c1[nH]c2c(c(=O)[nH]1)OCN(Cc1ccccc1)C2,0,1,-6,0,-3,·
CCOC(=O)CC[C@H]1CC[C@]2(CCCN(C(=O)c3ccco3)C2)O1,·,0,·,·,9,·
CCOC(=O)NC1(C(F)(F)F)C(=O)N(Cc2ccccc2)C2=C1C(=O)CC(C)(C)C2 (centres undefined),-2,-8,12*,1,-3,-1
